Drawing on ChEMBL document CHEMBL1961873, “Compounds: GSK PKIS; Assays: Nanosyn kinase panel” (2012), this text covers inhibition for seven compounds.

Assay [1] has as its target Fibroblast growth factor receptor 4 (Homo sapiens) (UniProt P22455). The note with it: at 1 µM.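 Also: reported figure is the averaged percent inhibition of FGFR4, from the GSK PKIS kinase screening panel.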
The target in assay [2] is Tyrosine-protein kinase Fgr (Homo sapiens) (UniProt P09769). The note with it: at 0.1 µM.
Tyrosine-protein kinase Fgr (Homo sapiens), sequence (P09769 2-529 limits assumed): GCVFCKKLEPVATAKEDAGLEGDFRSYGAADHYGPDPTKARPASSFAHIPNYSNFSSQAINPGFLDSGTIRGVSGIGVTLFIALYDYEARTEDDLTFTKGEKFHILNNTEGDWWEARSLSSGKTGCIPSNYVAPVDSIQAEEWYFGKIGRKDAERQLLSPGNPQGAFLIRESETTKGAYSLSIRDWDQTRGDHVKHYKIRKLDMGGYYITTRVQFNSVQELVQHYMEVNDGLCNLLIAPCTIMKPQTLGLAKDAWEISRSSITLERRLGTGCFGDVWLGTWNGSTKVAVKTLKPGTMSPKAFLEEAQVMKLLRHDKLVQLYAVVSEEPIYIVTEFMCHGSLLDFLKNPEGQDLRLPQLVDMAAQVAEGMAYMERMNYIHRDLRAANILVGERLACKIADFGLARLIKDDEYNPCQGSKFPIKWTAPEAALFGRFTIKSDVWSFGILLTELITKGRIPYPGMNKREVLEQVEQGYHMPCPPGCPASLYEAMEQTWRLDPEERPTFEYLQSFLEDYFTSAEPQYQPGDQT
Assay [3] has the same target. Conditions: at 1 µM.
For assay [4], the target named is Vascular endothelial growth factor receptor 1 (Homo sapiens) (UniProt P17948). The note with it: at 0.1 µM.
For assay [5] the target is unchanged. Conditions: at 1 µM.
Assay [6] deals with Receptor-type tyrosine-protein kinase FLT3 (Homo sapiens) (UniProt P36888). Conditions: at 0.1 µM.
For assay [7] the target is unchanged. The note with it: at 1 µM.
For assay [8], the system named is T1, Receptor-type tyrosine-protein kinase FLT3 (Homo sapiens), P36888 [D835Y].
T1 sequence (whole entry): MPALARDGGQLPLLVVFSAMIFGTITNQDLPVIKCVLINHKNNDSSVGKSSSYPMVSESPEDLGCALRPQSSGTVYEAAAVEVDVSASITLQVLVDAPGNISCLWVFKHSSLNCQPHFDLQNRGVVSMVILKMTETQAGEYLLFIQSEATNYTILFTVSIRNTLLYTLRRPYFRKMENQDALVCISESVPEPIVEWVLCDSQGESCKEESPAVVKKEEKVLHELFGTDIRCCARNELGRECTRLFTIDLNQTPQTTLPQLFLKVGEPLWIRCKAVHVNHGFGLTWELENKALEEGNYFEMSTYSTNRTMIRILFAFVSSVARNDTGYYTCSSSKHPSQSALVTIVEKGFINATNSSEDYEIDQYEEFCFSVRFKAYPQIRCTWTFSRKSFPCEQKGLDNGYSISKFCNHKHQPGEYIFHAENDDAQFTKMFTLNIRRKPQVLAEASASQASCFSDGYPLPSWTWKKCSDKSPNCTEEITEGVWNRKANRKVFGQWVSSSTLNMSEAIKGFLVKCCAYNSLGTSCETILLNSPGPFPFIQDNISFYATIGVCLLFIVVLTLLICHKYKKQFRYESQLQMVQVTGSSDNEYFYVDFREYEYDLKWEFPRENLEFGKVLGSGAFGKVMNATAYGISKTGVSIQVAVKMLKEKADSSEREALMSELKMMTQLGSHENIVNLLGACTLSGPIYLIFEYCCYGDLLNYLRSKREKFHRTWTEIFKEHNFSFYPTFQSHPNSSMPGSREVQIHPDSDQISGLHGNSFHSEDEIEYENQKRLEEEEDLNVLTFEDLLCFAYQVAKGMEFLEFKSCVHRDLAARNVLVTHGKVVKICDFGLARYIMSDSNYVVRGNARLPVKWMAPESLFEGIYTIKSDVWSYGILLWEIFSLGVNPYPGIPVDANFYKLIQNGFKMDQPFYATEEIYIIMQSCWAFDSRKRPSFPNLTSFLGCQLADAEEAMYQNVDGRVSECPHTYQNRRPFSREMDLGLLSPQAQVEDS
The note with it: at 0.1 µM.

The target in assay [9] is Non-receptor tyrosine-protein kinase TYK2 (Homo sapiens) (UniProt P29597). The note with it: at 1 µM.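 Also: values are mean percent inhibition of TYK2 kinase.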
Non-receptor tyrosine-protein kinase TYK2 (Homo sapiens), sequence (P29597 whole entry): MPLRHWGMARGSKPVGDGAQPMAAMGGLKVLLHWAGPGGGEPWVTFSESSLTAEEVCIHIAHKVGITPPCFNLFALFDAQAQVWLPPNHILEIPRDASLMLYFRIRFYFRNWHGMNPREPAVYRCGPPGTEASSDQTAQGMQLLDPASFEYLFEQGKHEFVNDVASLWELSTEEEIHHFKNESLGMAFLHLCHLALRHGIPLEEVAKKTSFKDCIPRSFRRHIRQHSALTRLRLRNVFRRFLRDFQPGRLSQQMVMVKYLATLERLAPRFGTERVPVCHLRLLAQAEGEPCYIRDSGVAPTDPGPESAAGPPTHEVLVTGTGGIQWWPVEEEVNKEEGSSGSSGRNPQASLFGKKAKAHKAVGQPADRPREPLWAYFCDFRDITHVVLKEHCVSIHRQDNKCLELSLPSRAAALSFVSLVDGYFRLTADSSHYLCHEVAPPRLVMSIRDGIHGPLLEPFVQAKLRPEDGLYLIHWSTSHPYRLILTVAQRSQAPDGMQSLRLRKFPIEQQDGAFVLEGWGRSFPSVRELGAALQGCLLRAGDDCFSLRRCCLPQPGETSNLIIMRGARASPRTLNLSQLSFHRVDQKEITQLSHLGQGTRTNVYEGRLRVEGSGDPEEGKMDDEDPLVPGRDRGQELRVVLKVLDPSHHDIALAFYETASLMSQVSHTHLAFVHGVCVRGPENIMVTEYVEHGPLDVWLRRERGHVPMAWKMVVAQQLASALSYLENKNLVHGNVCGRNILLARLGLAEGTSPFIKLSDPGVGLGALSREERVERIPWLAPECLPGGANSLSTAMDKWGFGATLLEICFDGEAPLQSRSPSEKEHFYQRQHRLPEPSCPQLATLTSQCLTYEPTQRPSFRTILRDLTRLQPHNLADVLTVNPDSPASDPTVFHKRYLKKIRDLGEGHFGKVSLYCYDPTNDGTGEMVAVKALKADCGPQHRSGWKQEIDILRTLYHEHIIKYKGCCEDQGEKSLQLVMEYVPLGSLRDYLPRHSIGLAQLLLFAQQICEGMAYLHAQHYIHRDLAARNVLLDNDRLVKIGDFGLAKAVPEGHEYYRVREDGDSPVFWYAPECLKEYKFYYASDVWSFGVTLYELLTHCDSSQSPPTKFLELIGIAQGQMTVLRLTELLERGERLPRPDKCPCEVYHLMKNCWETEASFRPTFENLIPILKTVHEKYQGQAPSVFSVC
Assay [10] addresses T2, Tyrosine-protein kinase receptor TYRO3 (Homo sapiens) (UniProt Q06418).
T2 sequence (whole entry): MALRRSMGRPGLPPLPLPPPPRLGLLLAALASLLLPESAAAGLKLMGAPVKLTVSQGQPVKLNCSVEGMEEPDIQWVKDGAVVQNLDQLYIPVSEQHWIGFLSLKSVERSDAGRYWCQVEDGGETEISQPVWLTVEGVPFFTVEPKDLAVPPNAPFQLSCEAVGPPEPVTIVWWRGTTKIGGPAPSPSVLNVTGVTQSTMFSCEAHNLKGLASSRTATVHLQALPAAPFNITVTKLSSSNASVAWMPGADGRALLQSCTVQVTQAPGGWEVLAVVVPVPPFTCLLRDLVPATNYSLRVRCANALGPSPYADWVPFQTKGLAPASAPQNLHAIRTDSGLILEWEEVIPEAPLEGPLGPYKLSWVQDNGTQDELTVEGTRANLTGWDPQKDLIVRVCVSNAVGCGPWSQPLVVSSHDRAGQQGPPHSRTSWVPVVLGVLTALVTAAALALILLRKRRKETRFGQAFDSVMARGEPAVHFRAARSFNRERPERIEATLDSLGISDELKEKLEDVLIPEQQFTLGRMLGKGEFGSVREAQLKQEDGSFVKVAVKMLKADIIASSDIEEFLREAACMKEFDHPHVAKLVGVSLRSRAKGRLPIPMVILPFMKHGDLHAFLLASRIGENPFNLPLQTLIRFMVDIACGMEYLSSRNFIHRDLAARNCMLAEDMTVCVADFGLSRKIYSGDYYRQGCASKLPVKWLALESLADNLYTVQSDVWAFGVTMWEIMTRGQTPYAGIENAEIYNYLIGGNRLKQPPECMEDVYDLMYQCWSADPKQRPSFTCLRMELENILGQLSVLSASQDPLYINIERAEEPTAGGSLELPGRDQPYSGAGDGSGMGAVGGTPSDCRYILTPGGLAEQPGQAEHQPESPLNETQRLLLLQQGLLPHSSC
Conditions: at 0.1 µM.

Assay [11] concerns the target T2, Tyrosine-protein kinase receptor TYRO3 (Homo sapiens). Conditions: at 1 µM.
The target of assay [12] is Tyrosine-protein kinase Yes (Homo sapiens) (UniProt P07947). The note with it: at 0.1 µM.
Tyrosine-protein kinase Yes (Homo sapiens), sequence (P07947 2-543 limits assumed): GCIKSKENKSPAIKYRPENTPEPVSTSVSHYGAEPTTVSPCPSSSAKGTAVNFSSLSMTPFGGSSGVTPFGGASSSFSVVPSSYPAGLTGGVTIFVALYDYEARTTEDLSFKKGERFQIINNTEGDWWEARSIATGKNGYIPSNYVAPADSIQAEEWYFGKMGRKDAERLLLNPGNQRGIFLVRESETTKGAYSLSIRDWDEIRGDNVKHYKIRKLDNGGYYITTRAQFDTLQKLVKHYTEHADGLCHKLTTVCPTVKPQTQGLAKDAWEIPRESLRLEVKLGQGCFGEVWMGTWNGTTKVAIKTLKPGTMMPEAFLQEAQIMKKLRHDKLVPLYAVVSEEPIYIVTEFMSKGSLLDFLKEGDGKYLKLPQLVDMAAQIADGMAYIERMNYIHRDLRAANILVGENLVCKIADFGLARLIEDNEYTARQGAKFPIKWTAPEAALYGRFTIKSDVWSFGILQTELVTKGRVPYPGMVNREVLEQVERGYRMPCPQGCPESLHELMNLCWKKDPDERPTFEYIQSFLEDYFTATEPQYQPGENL
The target is the same in assay [13]. Conditions: at 1 µM.
Assay [14] addresses T3, Tyrosine-protein kinase ZAP-70 (Homo sapiens) (UniProt P43403).
T3 sequence (whole entry): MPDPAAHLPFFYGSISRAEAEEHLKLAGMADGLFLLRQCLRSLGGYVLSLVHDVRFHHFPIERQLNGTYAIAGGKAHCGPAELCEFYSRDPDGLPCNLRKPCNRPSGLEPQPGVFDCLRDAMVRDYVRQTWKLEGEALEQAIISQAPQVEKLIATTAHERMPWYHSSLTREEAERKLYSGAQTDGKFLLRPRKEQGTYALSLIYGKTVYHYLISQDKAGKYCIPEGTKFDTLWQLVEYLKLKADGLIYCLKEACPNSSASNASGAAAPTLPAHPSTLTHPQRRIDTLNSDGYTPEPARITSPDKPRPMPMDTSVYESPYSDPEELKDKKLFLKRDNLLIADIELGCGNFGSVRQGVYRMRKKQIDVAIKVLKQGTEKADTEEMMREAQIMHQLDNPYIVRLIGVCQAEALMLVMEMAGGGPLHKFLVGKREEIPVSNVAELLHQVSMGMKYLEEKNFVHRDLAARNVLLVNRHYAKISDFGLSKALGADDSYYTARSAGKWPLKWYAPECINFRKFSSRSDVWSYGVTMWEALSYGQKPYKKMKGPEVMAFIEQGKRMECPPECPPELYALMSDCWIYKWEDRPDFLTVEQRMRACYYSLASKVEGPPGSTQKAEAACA
The note with it: at 1 µM.

Assay [15] deals with Serine/threonine-protein kinase B-raf (Homo sapiens) (UniProt P15056). The note with it: at 0.1 µM.
Serine/threonine-protein kinase B-raf (Homo sapiens), sequence (P15056 whole entry): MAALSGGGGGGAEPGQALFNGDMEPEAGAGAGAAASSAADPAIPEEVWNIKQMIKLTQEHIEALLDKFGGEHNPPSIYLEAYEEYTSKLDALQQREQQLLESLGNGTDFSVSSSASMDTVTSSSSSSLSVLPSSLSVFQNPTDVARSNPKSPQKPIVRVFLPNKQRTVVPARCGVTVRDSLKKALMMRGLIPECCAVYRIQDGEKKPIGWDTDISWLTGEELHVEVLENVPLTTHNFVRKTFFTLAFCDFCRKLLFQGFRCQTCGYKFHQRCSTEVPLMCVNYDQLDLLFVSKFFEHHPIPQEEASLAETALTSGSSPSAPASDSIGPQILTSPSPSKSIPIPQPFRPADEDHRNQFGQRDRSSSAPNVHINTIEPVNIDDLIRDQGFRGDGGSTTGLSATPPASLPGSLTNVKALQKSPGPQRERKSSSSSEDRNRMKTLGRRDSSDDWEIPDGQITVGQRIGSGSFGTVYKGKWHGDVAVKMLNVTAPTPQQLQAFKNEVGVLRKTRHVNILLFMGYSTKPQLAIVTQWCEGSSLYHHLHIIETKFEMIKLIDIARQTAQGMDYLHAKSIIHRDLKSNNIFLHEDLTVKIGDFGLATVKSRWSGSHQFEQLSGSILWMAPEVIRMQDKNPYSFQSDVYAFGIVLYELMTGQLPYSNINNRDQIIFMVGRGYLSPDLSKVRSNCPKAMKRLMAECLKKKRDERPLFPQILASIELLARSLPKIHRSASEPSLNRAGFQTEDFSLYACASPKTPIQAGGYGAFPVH
Assay [16] has the same target. The note with it: at 1 µM.
Assay [17] deals with Serine/threonine-protein kinase B-raf (Homo sapiens), P15056 [V600E]. Conditions: at 0.1 µM.
Serine/threonine-protein kinase B-raf (Homo sapiens), P15056 [V600E], sequence (P15056 whole entry V600E): as the sequence (P15056 whole entry) above, with V600E counted along it
Assay [18] shares this test system. The note with it: at 1 µM.
Assay [19] deals with RAF proto-oncogene serine/threonine-protein kinase (Homo sapiens) (UniProt P04049). Conditions: at 0.1 µM.
RAF proto-oncogene serine/threonine-protein kinase (Homo sapiens), sequence (P04049 whole entry): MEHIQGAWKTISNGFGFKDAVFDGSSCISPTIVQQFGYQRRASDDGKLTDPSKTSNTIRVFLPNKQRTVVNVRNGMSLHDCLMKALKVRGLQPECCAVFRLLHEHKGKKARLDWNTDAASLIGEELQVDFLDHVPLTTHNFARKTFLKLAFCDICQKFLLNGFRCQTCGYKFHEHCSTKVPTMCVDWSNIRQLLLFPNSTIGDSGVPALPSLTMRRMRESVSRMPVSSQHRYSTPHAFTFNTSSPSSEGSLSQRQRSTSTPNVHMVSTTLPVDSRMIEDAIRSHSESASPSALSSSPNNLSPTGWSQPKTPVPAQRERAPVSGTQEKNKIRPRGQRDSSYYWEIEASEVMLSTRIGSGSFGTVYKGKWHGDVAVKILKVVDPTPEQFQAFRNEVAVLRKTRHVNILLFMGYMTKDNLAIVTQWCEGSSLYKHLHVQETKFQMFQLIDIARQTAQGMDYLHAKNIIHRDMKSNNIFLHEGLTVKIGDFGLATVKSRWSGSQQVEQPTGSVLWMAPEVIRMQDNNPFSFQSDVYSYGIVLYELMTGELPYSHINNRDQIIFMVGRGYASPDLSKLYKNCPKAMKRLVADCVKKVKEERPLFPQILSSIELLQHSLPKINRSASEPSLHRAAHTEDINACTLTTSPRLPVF
Assay [20] concerns the target T3, Tyrosine-protein kinase ZAP-70 (Homo sapiens). The note with it: at 0.1 µM.

Fibroblast growth factor receptor 4 (Homo sapiens), sequence (P22455 22-802 limits assumed): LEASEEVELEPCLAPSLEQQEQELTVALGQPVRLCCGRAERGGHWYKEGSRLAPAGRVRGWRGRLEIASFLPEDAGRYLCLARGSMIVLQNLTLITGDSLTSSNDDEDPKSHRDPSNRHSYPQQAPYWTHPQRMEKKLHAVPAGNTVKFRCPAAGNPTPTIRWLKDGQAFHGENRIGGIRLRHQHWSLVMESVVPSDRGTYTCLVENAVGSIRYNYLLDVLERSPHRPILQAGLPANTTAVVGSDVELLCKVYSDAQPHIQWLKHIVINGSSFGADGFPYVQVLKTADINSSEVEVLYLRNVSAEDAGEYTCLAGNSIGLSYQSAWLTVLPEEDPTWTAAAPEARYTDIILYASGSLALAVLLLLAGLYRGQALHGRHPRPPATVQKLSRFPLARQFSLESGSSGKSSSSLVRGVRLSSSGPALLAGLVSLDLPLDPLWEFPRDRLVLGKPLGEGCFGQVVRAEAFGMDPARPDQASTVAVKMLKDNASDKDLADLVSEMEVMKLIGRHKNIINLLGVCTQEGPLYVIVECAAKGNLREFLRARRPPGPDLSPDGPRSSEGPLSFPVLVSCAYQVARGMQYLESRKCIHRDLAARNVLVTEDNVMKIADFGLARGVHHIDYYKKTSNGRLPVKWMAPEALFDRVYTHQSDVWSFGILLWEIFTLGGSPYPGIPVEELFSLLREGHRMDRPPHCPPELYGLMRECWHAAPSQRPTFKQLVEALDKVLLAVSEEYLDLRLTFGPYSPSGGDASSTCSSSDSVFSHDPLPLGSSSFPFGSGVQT

For `CCn1c(-c2nonc2N)nc2c(C#CC(C)(C)O)ncc(OC[C@@H]3CCCN3)c21`, the inhibition is 2.23% in assay [1]; 1.47% in [2]; 2.16% in [3]; 1.39% in assay [4]; 17.4% in assay [5]; -1% in assay [6]. The inhibition in assay [7] is -0.61%; in assay [8], -6.46%; in assay [9], -1.89%; in assay [10] it was -1.01%; in assay [11] it was 1.75%; in [12] it was -0.57%. Further, the inhibition in assay [13] was 2.07%; in assay [14] it was -0.24%; in assay [15], 0.45%; in assay [16], 0.01%; in [17], 0.87%; in [18], 0.05%. Besides, the inhibition in [19] was 3.13%.
In the case of `CCn1c(-c2nonc2N)nc2c(C#CC(C)(C)O)ncc(OCC3CCNCC3)c21`, the inhibition in [1] was -3.68%; in [2], 5.04%; in assay [3], 4.9%; in assay [4] it was 2.92%; in assay [5] it was 23.5%; in assay [6], -0.18%. The inhibition in [7] was 4.4%; in [8], 3.83%; in assay [9] it was 1.52%; in assay [10], 2.77%; in assay [11] it was 3.34%; in assay [12] it was 2.71%. Besides, the inhibition in [13] was 6.72%; in assay [20] it was -3.36%; in [14], -3.17%; in [15], 4.38%; in assay [16] it was 2.78%; in assay [17], 4.23%. In addition, the figures for the inhibition in assay [18] and in [19] were 2.64% and 3.07%, respectively.
Consider `Fc1ccc(-c2ncn(C3CCNCC3)c2-c2ccnc(Oc3ccccc3)n2)cc1`, for which the inhibition was -3.96% in assay [1]; 1.86% in [2]; 4.87% in assay [3]; 1.35% in [4]; 2.72% in assay [5]; -0.44% in assay [6]. Besides, the inhibition is 0.52% in [7]; -4.18% in assay [8]; -4.41% in [9]; 1.92% in assay [10]; 0.47% in assay [11]; 1.72% in assay [12]. Also, the inhibition in assay [13] is -0.9%; in assay [20], -4.16%; in [14], -3.08%; in assay [15], 2.53%; in assay [16], 4.3%; in assay [17], 2.57%. Further, the results for the inhibition in [18] and in assay [19] were 4.15% and -1.35%, respectively.
With `NS(=O)(=O)c1ccc(-c2ccc3c(NC(=O)C4CC4)n[nH]c3c2)cc1`, the inhibition is -0.07% in [1]; 1.76% in [2]; 6.23% in assay [3]; 0.3% in assay [4]; 1.37% in [5]; -1.65% in assay [6]. The inhibition in assay [7] is 3.53%; in assay [8], 2.16%; in assay [9], -4.76%; in assay [10], 3.34%; in [11], 13%; in assay [12] it was 0.69%. For the same compound, the inhibition in [13] stood at 2.38%; in [20], 0.78%; in assay [14] it was 0.22%; in [15], 2.45%; in assay [16] it was 5.35%; in [17] it was 2.03%. Besides, the inhibition was 3.48% in [18] and 4.2% in assay [19].
Consider `CCn1c(-c2nonc2N)nc2c(C#CC(C)(C)O)nc(O[C@@H](CN)c3ccccc3)cc21`, for which the inhibition in assay [1] is 1.13%; in assay [2], 3.54%; in assay [3], 28.6%; in assay [4], 36.1%; in assay [5] it was 79.8%; in assay [6], -2.74%. For the same compound, the inhibition in assay [7] was -0.29%; in [8], 2.74%; in assay [9], 1.49%; in assay [10], 0.32%; in [11], 6.97%; in [12] it was 2.89%. Also, the inhibition in assay [13] is 23.8%; in [20] it was 0.99%; in assay [14] it was 1.24%; in assay [15] it was -0.9%; in [16], 5.48%; in assay [17], -1.97%. Also, the inhibition is 6.51% in [18] and -3.13% in assay [19].
Take `COc1cc2c(cc1Nc1nc(Nc3ccsc3C(N)=O)c3cc[nH]c3n1)N(C(=O)CN(C)C)CCC2`: the inhibition in [1] was 1.79%; in assay [2] it was 7.89%; in assay [3], 10.7%; in assay [4], -1.61%; in [5], 1.49%; in assay [6] it was -1.64%. The inhibition in assay [7] was 1.45%; in [8], -8.75%; in [9], -1.13%; in assay [12] it was 1.43%; in assay [13], 2.18%; in [20], -0.11%. In addition, the inhibition was 1.86% in assay [14]; -0.02% in [15]; 1.67% in [16]; 0.32% in assay [17]; 0.47% in [18]; -0.98% in assay [19].
In the case of `COc1cccc(COc2cc(-n3cnc4ccccc43)sc2C(N)=O)c1`, the inhibition is 1.25% in [1]; 1.93% in assay [2]; 1.54% in [3]; -2.33% in assay [4]; -0.83% in assay [5]; -1.3% in [6]. The inhibition in assay [7] is -4.17%; in [8] it was -9.33%; in [9], -0.53%; in assay [10], -0.84%; in assay [11] it was -0.77%; in assay [12], 0.89%. The inhibition was 1.25% in assay [13]; -1.78% in assay [20]; 0.73% in assay [14]; -0.39% in assay [15]; 1.18% in assay [16]; 0.3% in assay [17]. The inhibition in assay [18] came out at 1.75%; in assay [19] it was 2.33%.

In general, inhibition refers to the change of the read-out against control, counted positive when it falls.
